BaF3 tox – parental Ba/F3 viability inhibition as JAK2V617F counter-screen. CellTiter-Glo ATP luminescence. inhibition, % at 5.6 µM. actives 1.1% (n = 220,000);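 active = inhibition above a per-campaign cutoff, the mean inhibition of all tested compounds plus 3 SD, cut at about 27% in these data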;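 note: 0% = DMSO wells and 100% = JAK Inhibitor I control wells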
APP transl inh – APP translation inhibition; SH-SY5Y APP 5'UTR-luciferase reporter, luminescence; inhibition, % at 2 µM; actives 0.82% (n = 190,000); AID 1285;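 active = inhibition above a set limit, derived from the sample mean plus 3 SD, cut at about 45% in these data; inconclusive = one replicate passes the limit while the other fails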
Ba/F3 V617F tox – lowers viability of Ba/F3 cells expressing EpoR and JAK2V617F; ATP luminescence; inhibition, % at 5.6 µM; actives 1.1% (n = 220,000);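 active = inhibition above the campaign mean plus 3 SD over all tested compounds, cut at about 24% in these data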;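 note: cytokine-independent growth of Ba/F3 cells driven by EpoR plus mutant JAK2; 0% = DMSO-treated cells and 100% = JAK inhibitor I control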
KLF5 inhibitor – inhibitors of KLF5 expression; DLD-1 KLF5 promoter-luciferase reporter, luminescence; inhibition, % at 5 µM; actives 0.23% (n = 290,000);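 active = inhibition above a per-plate limit of that plate's mean compound inhibition plus 3 SD, cut at about 60% in these data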;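 note: 0% = DMSO wells and 100% = LY294002 at 200 µM; higher means less KLF5 promoter-driven luciferase light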
aSyn UTR inh – MLPCN primary screen, SNCA 5' untranslated region; actives 0.82% (n = 300,000); alpha-synuclein 5'UTR reporter, inhibitor activity; inhibition, % (tested at 7.5 µM); in the data active = inhibition above about 60%; inconclusive = no clear call, values can overlap the other calls;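 note: H4 neuroglioblastoma cells stably carrying SNCA 5'UTR luciferase fusion; 0% = DMSO wells and 100% = positive control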
IEC-6 tox – counter-screen for KLF5 inhibitors: cytotoxicity in IEC-6 cells | IEC-6 cytotoxicity, luminescence viability | inhibition, % at 5 µM | actives 0.78% (n = 290,000); in the data active = inhibition above about 22%;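 note: 0% = plate median of test compound wells and 100% = cytotoxic reference compound wells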
The depositor's hits bear a star; ? = inconclusive; · = no result shown. Only some compounds are listed: those with a hit (about 2.2% of all), similar ones and a draw of the others.

SMILES	BaF3 tox	APP transl inh	Ba/F3 V617F tox	KLF5 inhibitor	aSyn UTR inh	IEC-6 tox
CNC(=O)CN(c1cccc(Br)c1)S(C)(=O)=O	1	2	0	-14	-5	-5
O=C1c2ccccc2C(=O)N1C/C=C/c1ccccc1	8	6	5	1	-8	-4
COc1cc(/C=N/NS(=O)(=O)c2ccc(C)cc2)ccc1OCc1cccc(C(=O)O)c1	0	31	-1	34	90*	-5
COc1nc(Cl)cn(-c2ccc(C)cc2)c1=O	8	7	5	2	-13	0
CN(C)c1ccc(NC(=S)c2ccccn2)cc1	5	-58	0	58	97*	2
CCCc1cc(-c2nc(N)ncc2-c2ccc3c(c2)OCCCO3)c(O)cc1OC	1	-8	-2	-13	62*	10
Cn1nc(CC(=O)N2CCN(c3ccccc3)CC2)c2ccccc2c1=O	8	-20	4	16	13	11
CCCCN(CC)S(=O)(=O)c1ccc(C(=O)Nc2nnc(COC)o2)cc1	-2	-21	-2	-3	8	-5
COc1cccc(-c2ccc(NC(=O)C3CCCN(CCCn4nc(C)cc4C)C3)cc2)c1 (centres undefined)	·	·	·	-29	-30	-1
Cc1ccc(C(=O)Nc2ccc3ncccc3c2)cc1	·	·	·	45	84*	1
COc1ccc(CCNc2cc(N3CCN(C(=O)c4ccc(C)cc4)CC3)ccc2[N+](=O)[O-])cc1OC	43*	-7	1	-17	2	-2
COc1ccc(/C=C/C(=O)NCC(=O)N=Nc2c(O)[nH]c3ccc([N+](=O)[O-])cc23)cc1	·	·	·	-4	-2	-5
O=C(COC(=O)c1cc(-c2cccs2)nc2ccccc12)NC1CCS(=O)(=O)C1 (centres undefined)	4	-6	2	10	-1	2
O=C(CSc1ccc2c(c1)OCCO2)Nc1ncc(Cl)cc1Cl	4	46*	-2	-7	23	-2
CNCCCCOc1ccc(C(C)(C)C)cc1Cl	4	-23	3	-22	-22	6
O=C(N/N=C/C=C/c1ccccc1)c1n[nH]c2c1CCC2	7	60*	10	-7	70*	11
CC(=O)c1c(C)oc2ccc(N(C(C)=O)S(=O)(=O)c3ccc(Cl)c([N+](=O)[O-])c3)cc12	0	-1	-6	-20	112*	-2
COc1ccc(C)cc1S(=O)(=O)NC(C)C(=O)NC1CC1 (centres undefined)	·	·	·	-20	3	4
O=C(CC1(O)C(=O)N(Cc2cccc3ccccc23)c2ccccc21)c1cccnc1 (centres undefined)	54*	56*	68*	-29	1	12
COc1ccc(CCNC(=O)c2ccc3c(c2)NC(=O)C(CSCc2cc(C)ccc2C)N3)cc1OC (centres undefined)	·	·	·	-7	14	-3
O=[N+]([O-])c1ccc(N/N=C/c2ccc[nH]2)cc1	33*	65*	60*	5	·	6
CCn1nc(C)cc1C(=O)N1CCCC(C(=O)c2ccc(OC)cc2C)C1 (centres undefined)	·	·	·	-10	-4	-6
CCOc1ccc2c(c1)OC(c1ccc(C)cc1)(C(F)(F)F)NC2=O (centres undefined)	51*	95*	58*	-7	96*	42*
CCOC(=O)N1CCN(Cc2cc(Cl)c3cccnc3c2O)CC1	10	83*	3	42	44	14
COn1c(C)c(C(C)=O)c2c3nonc3ccc21	96*	-4	2	-34	12	2
SMILES	BaF3 tox	APP transl inh	Ba/F3 V617F tox	KLF5 inhibitor	aSyn UTR inh	IEC-6 tox
CCCCN(C)S(=O)(=O)c1ccc(C(=O)Nc2nnc(-c3cccs3)o2)cc1	1	36	1	25	81*	-11
CC(C)C(=O)c1cn(CC(=O)NCc2ccco2)c2ccccc12	3	-13	2	4	-42	3
O=C(Nc1nc(-c2ccncc2)cs1)c1ccco1	7	-8	-2	-37	-86	-2
CC(C#N)Sc1nnc(-c2ccccc2F)n1C1CC1 (centres undefined)	·	·	·	-37	28	0
O=C(O)C1OC(Oc2cc3oc(-c4ccccc4)cc(=O)c3c(O)c2O)C(O)C(O)C1O (centres undefined)	3	6	-4	-39	-43	-21
COc1ccc(C(=O)Nn2c(SCC(=O)NC3CCCCC3)nc3ccccc3c2=O)cc1	6	-110	-1	13	5	-1
CCCN(CCC)S(=O)(=O)c1ccc(C(=O)Nc2nnc(-c3cc(OC)cc(OC)c3)o2)cc1	9	4	12	26	82*	1
O=C(/C=C/c1ccccc1)Nc1cccnc1	·	·	·	-88	-143	-1
CCOc1ccc(S(=O)(=O)N2CCOCC2)cc1NC(=O)CSCc1c(C)noc1C	·	·	·	·	-7	·
CC1CCN(c2ccc(-c3ccc(NC(=O)C(F)(F)F)cc3)nn2)CC1	·	·	·	40	71*	11

High-throughput results (PubChem)
